# From PubChem BioAssay (Tox21)
# Where “and” joins values, the source holds several entries; their conditions need not be identical. Equal entries are not always repeated. Results filed as inconclusive are left out. Entries that show only a call come without a potency. Some compounds were tested as several samples or in several runs, with calls that do not always agree. Calls of active or inactive are those of the source. Unless noted, calls come from the whole dose curve.
# Legend:
# [1] = Nuclear factor erythroid 2-related factor 2/antioxidant responsive element (Nrf2/ARE) small molecule agonists: qHTS cell viability counter screen in human keratinocytes (AID 1919968; active = well fitted curve in the direction sought with a large enough effect in the repeat runs; an effect the other way counts as inactive or inconclusive; note: nearly all actives have a fitted effect of over 55% in size; note: potency is the fitted concentration of half-maximal effect)
# Procedure, shortened: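 Cytotoxicity was multiplexed with the Nrf2/ARE luciferase assay in the same wells. Stably transfected HaCaT keratinocytes were treated with test compounds for 23 h at 37 C. Cell viability was then measured by CellTiter-Fluor fluorescence.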
# [2] = Nuclear factor erythroid 2-related factor 2/antioxidant responsive element (Nrf2/ARE) small molecule agonists: luciferase reporter gene qHTS assay in human keratinocytes (AID 1919969); note: nearly all actives have a fitted effect of over 35% in size; note: potency is the fitted concentration of half-maximal effect
# [3] = target: Gonadotropin-releasing hormone receptor (Homo sapiens) (UniProt P30968); assay: Human gonadotropin-releasing hormone receptor (GnRHR) small molecule agonists, calcium flux assay in GnRHR-HEK293 cells (AID 1920063); note: nearly all actives have a fitted effect of over 35% in size
# Chain of Gonadotropin-releasing hormone receptor (Homo sapiens) (P30968 whole entry, looked up): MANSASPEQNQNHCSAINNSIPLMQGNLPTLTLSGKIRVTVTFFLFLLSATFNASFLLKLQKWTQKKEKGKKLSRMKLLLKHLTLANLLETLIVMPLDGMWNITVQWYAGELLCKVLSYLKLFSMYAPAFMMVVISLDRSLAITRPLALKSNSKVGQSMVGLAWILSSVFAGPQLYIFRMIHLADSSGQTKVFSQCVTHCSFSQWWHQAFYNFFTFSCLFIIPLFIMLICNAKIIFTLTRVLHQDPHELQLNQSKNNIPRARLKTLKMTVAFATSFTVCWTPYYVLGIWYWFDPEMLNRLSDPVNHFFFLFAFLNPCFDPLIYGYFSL
# Procedure, shortened: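 Agonist activity was measured as intracellular calcium flux in HEK293 cells engineered to stably express human GnRHR. After dye loading for 1 hour at 37 C, compounds in DMSO were added and fluorescence was followed for 3 minutes.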
# [4] = target: KiSS-1 receptor (Homo sapiens) (UniProt Q969F8); assay: Human kisspeptin (KISS1R) small molecule agonists, calcium flux assay in KISS1R-HEK293 cells (AID 1920064; active = well fitted curve in the direction sought with a large enough effect in the repeat runs; an effect the other way counts as inactive or inconclusive)
# Chain of KiSS-1 receptor (Homo sapiens) (Q969F8 whole entry, looked up): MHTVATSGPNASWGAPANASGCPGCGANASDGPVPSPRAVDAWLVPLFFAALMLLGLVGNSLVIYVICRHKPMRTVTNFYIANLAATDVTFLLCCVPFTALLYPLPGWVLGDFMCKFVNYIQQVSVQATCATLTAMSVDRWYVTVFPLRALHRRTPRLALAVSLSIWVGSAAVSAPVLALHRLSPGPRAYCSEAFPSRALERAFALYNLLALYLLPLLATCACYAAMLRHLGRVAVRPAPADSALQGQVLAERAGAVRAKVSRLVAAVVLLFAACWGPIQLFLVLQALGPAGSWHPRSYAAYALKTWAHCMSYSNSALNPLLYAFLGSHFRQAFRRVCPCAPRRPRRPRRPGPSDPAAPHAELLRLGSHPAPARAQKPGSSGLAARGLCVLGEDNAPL
# Procedure, shortened: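 Agonist activity is monitored as intracellular calcium rise in engineered HEK293 cells carrying human KISS1R. Cells are dye-loaded for 1 h at 37 C before compound addition, and fluorescence is recorded for 3 min.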
# [5] = G protein-coupled receptor (GPCR) small molecule agonists, calcium flux assay: HEK293 wild type cell line counter screen (AID 1920065)
# Procedure, shortened: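 Seed cells, incubate 18 h (37 C, 5% CO2); add calcium dye, 1 h at 37 C; pin-transfer compounds, ATP control or DMSO; read fluorescence 480/540 nm each second for 3 min.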
# [6] = p53 small molecule agonists, cell-based qHTS assay with human liver microsomes: qHTS cell viability counter screen (AID 1963579); note: nearly all actives have a fitted effect of over 45% in size
# Procedure, shortened: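 Viability of p53RE-bla cells is measured as CellTiter-Glo luminescence following a 16 h, 37 C incubation with compound, liver microsomes from human donors and NADPH.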
# [7] = p53 small molecule agonists, cell-based qHTS assay with rat liver microsomes: qHTS cell viability counter screen (AID 1963580); note: nearly all actives have a fitted effect of over 45% in size
# Procedure, shortened: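 Counter screen for cytotoxicity under metabolic activation: rat liver microsomes and NADPH, 0.5 mg/mL final each, added with compounds to p53RE-bla HCT-116 cells; 16 h at 37 C, then ATP luminescence read.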
# [8] = p53 small molecule agonists, cell-based qHTS assay: qHTS cell viability counter screen (AID 1963581); note: nearly all actives have a fitted effect of over 45% in size
# Procedure, shortened: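 Viability was counter-screened in parallel with the p53 agonist reporter by measuring intracellular ATP luminescence in the same HCT-116 p53RE-bla wells after 16 h compound treatment at 37 C.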
# [9] = target: 5-hydroxytryptamine receptor 2A (Homo sapiens) (UniProt P28223); assay: 5-hydroxytryptamine receptor 2A (HTR2A) small molecule antagonists, cell-based qHTS assay (AID 1963586); note: nearly all actives have a fitted effect of over 45% in size; note: potency is the fitted concentration of half-maximal effect
# Chain of 5-hydroxytryptamine receptor 2A (Homo sapiens) (P28223 whole entry, looked up): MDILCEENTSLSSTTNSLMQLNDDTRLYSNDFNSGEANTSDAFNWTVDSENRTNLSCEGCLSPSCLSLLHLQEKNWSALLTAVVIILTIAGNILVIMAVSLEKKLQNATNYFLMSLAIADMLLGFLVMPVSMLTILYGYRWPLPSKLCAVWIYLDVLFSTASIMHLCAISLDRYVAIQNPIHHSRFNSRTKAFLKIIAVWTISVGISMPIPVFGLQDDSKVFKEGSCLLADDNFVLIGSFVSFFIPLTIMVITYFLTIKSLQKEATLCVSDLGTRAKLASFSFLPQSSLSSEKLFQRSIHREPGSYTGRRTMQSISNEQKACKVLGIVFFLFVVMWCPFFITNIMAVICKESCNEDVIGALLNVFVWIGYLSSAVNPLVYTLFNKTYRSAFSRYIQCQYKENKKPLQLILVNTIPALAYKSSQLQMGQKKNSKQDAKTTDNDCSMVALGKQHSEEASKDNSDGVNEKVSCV
# Procedure, shortened: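 CHO cells stably expressing human HTR2A were plated for 18 h at 37 C, then loaded with calcium dye for 1 h. Compounds were preincubated 5 min at room temperature before DOI (4 nM solution) was added. Kinetic fluorescence was read for 3 min.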
# [10] = target: 5-hydroxytryptamine receptor 2A (Homo sapiens) (UniProt P28223); assay: 5-hydroxytryptamine receptor 2A (HTR2A) small molecule agonists, cell-based qHTS assay (AID 1963587); note: nearly all actives have a fitted effect of over 30% in size
# Procedure, shortened: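 HTR2A-CHO cells, plated 18 h at 37 C/5% CO2, dye-loaded 1 h at 37 C; compounds in DMSO added by pin tool (agonist mode). Intracellular calcium flux read as kinetic fluorescence on FDSS over 2 min at 1 s intervals.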
# [11] = target: Muscarinic acetylcholine receptor M1 (Homo sapiens) (UniProt P11229); assay: Cholinergic receptor muscarinic 1 (CHRM1) small molecule antagonists, cell-based qHTS assay (AID 1963588); note: nearly all actives have a fitted effect of over 40% in size
# Chain of Muscarinic acetylcholine receptor M1 (Homo sapiens) (P11229 whole entry, looked up): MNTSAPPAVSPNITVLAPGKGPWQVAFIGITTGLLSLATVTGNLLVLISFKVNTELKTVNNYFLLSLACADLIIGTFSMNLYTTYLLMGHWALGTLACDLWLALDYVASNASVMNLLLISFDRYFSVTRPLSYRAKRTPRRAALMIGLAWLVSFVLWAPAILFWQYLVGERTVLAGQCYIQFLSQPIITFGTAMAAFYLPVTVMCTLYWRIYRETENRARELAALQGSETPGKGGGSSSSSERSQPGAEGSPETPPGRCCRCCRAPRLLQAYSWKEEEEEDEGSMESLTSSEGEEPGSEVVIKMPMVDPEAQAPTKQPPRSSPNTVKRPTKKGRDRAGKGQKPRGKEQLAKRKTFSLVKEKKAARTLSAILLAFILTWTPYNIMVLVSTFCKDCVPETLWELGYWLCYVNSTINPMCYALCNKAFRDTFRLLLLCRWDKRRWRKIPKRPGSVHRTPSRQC
# Procedure, shortened: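 Compounds were tested at 15 concentrations in three independent runs. Dye-loaded CHRM1-CHO cells were exposed 5 min at room temperature before stimulation by acetylcholine added at 50nM. Intracellular calcium was read kinetically on FDSS for 3 min.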
# [12] = target: Muscarinic acetylcholine receptor M1 (Homo sapiens) (UniProt P11229); assay: Cholinergic receptor muscarinic 1 (CHRM1) small molecule agonists, cell-based qHTS assay (AID 1963589); note: nearly all actives have a fitted effect of over 35% in size; note: potency is the fitted concentration of half-maximal effect
# Procedure, shortened: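 Cells were plated and incubated 18 h at 37 C/5% CO2, loaded with calcium dye for 1 h at 37 C, then treated with compounds in DMSO. Fluorescence was recorded kinetically at 1 sec intervals.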
# [13] = cAMP Responsive Elements (CRE) small molecule antagonists, cell-based qHTS assay (AID 1963591; active = well fitted inhibition curve with a large enough effect in the signal ratio in the repeat runs, not every such curve was filed as active; the % refers to the signal ratio)
# Procedure, shortened: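 Cells (CRE-bla HEK 293T, DMEM with 10% dialyzed FBS and 25 mM HEPES) are seeded and incubated 18 h. Compounds are added with NKH477 agonist at 0.25 uM final for 3 h, then FRET substrate for 2 h.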
# [14] = target: Beta-2 adrenergic receptor (Homo sapiens) (UniProt P07550); assay: Adrenergic beta2 receptor (ADRB2) small molecule antagonists, cell-based qHTS assay (AID 1963592); note: nearly all actives have a fitted effect of over 50% in size; note: potency is the fitted concentration of half-maximal effect; for activity change, negative = inhibition: series mostly up to about 92 µM
# Chain of Beta-2 adrenergic receptor (Homo sapiens) (P07550 whole entry, looked up): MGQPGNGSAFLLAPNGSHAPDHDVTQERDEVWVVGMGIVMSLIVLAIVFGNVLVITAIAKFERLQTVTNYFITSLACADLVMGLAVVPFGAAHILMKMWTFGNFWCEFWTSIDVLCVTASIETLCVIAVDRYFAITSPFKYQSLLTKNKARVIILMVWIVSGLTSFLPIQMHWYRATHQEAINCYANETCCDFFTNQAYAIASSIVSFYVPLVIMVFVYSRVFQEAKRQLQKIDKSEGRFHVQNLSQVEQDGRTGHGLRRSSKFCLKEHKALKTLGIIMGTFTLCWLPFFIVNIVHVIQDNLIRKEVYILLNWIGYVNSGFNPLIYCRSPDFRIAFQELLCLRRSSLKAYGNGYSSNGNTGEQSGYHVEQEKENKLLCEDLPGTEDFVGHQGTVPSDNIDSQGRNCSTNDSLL
# Procedure, shortened: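 Assay format: CHO-ADRB2 cells, 18-20hr seeding at 37C/5% CO2, then compound plus 1nM isoproterenol agonist mix for 0.5hr RT. Homogeneous time-resolved fluorescence cAMP detection after 1hr, expressed as 665/615 nm ratio.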
# [15] = target: Beta-2 adrenergic receptor (Homo sapiens) (UniProt P07550); assay: Adrenergic beta2 receptor (ADRB2) small molecule agonists, cell-based qHTS assay (AID 1963593);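 note: CHO cells stably overexpressing human ADRB2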
# Procedure, shortened: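 CHO cells stably over-expressing ADRB2 were plated overnight at 37C, then dosed with compounds plus a stimulation mix containing 100uM IBMX and 25uM Ro-20-1724 for 0.5hr at room temperature. cAMP was measured by HTRF competition, 1hr.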
# [16] = target: D(2) dopamine receptor (Homo sapiens) (UniProt P14416); assay: Dopamine D2 receptor (DRD2) small molecule agonists, cell-based qHTS assay (AID 1963594); note: nearly all actives have a fitted effect of over 35% in size
# Chain of D(2) dopamine receptor (Homo sapiens) (P14416 whole entry, looked up): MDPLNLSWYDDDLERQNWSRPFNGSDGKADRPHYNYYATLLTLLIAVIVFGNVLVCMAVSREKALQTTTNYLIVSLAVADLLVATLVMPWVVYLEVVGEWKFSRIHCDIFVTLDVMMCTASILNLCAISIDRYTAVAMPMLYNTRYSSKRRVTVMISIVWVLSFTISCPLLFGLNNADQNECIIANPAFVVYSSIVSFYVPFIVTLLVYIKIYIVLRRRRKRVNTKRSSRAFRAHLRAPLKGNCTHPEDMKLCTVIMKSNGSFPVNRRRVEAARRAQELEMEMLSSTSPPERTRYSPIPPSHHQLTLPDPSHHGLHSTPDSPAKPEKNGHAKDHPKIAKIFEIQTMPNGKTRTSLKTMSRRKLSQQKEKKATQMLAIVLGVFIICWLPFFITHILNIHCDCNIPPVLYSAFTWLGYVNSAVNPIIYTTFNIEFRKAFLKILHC
# Procedure, shortened: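 HEK293 cells stably expressing DRD2 were cultured 24 h at 37 C, then given Ro20-1724 (0.1 mM final) and compounds for 10 min at room temperature. NKH477 (200nM) was then added for 30 min. cAMP was read by HTRF.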
# [17] = target: D(2) dopamine receptor (Homo sapiens) (UniProt P14416); assay: Dopamine D2 receptor (DRD2) small molecule antagonists, cell-based qHTS assay (AID 1963595; active = well fitted inhibition curve with a large enough effect in the signal ratio in the repeat runs, with a control signal flat; the % refers to the signal ratio)
# Procedure, shortened: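 HEK293 cells stably expressing DRD2 were preincubated with 0.1 mM Ro20-1724, then with compound for 10 min at room temperature. Cells were stimulated with 200 nM NKH477 plus 12 nM quinpirole for 30 min, and cAMP was read by HTRF.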
# [18] = cAMP Responsive Elements (CRE) small molecule agonists, cell-based qHTS assay (AID 1963590)
# Procedure, shortened: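 Cells carrying a CRE-driven beta-lactamase reporter (HEK 293T) are seeded, incubated overnight (18 h), and treated with test compounds for 3 h at 37 C; reporter activity is then detected with a FRET substrate after 2 h at room temperature.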
# [19] = p53 small molecule agonists, cell-based qHTS assay (AID 1963582; active = well fitted activation curve with a large enough effect in the signal ratio in the repeat runs, not every such curve was filed as active; the % refers to the signal ratio)
# Procedure, shortened: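 Cells carrying a p53-responsive bla reporter are treated with test compounds for 16 h at 37 C; beta-lactamase activity is then detected with LiveBLAzer B/G FRET substrate after 2 h at room temperature.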
SMILES,Potency [1],Potency [2],Potency [3],Potency [4],Potency [5],Potency [6],Potency [7],Potency [8],Potency [9],Potency [10],Potency [11],Potency [12],Potency [13],Potency [14],Potency [15],Potency [16],Potency [17],Potency [18],Potency [19],"activity change, negative = inhibition [13]"
OC1CCCC1,inactive,inactive,inactive,inactive,inactive,inactive,inactive,inactive,inactive,inactive,inactive,inactive,inactive,inactive,inactive,inactive,inactive,,,
C/C=C/C(=O)O,inactive,inactive,inactive,inactive,inactive,inactive,inactive,inactive,inactive,inactive,inactive,93.3 nM (active) and inactive,inactive,inactive,,inactive,,inactive,,
Nc1cccc(N)n1,inactive,inactive,inactive,inactive,inactive,inactive,inactive,inactive,inactive,inactive,inactive,inactive,inactive,,,inactive,inactive,inactive,,
OCC(CO)(CO)CO,inactive,inactive,inactive,inactive,inactive,inactive,inactive,inactive,inactive,inactive,inactive,inactive,inactive,inactive,,inactive,inactive,,,
CO[Si](CCCNCCN)(OC)OC,inactive,inactive,inactive,inactive,inactive,inactive,inactive,inactive,inactive,inactive,inactive,inactive,inactive,inactive,inactive,inactive,inactive,inactive,,
CCCCCOC(C)=O,inactive,68.6 µM (active),inactive,inactive,inactive,inactive,inactive,inactive,inactive,inactive,inactive,inactive,inactive,inactive,inactive,inactive,inactive,inactive,,
OCc1ccccc1,inactive,inactive and 9.69 µM (active),inactive,inactive,inactive,inactive,inactive,inactive,,,,,inactive,inactive,inactive,inactive,inactive,inactive,,
Nc1ccc2cc3ccccc3cc2c1,inactive,inactive,inactive,inactive,inactive,inactive,inactive,inactive,inactive,inactive,,inactive,,inactive,inactive,inactive,inactive,,,
O=c1cc(-c2ccccc2)oc2ccccc12,inactive and 13.6 µM (active),4.86 µM (active) and 2.16 µM (active),inactive,inactive,inactive,inactive,inactive,inactive,,inactive,inactive,inactive,,inactive,,inactive,,,,
CCCCCCCO,inactive,inactive and 61.1 µM (active),inactive,inactive,inactive,inactive,inactive,inactive,inactive,,inactive,inactive,inactive,inactive,inactive,inactive,inactive,inactive,,
C=CC(C)(O)CCC=C(C)C (stereo not drawn),inactive,inactive,inactive,inactive,inactive,inactive,inactive,inactive,inactive,inactive,inactive,inactive,inactive,inactive,,inactive,inactive,inactive,,
CC(=O)CC(=O)Nc1ccccc1,inactive,inactive,inactive,inactive,inactive,inactive,inactive,inactive,,inactive,inactive,inactive,inactive,inactive,,inactive,inactive,,,
CS(=O)(=O)c1ccc(Cl)cc1,inactive,inactive,inactive,inactive,inactive,inactive,inactive,inactive,inactive,inactive,inactive,inactive,inactive,inactive,inactive,inactive,inactive,,,
Oc1ccc2cc(SSc3ccc4cc(O)ccc4c3)ccc2c1,inactive,68.7 µM (active) and 68.6 µM (active),inactive,inactive,inactive,,inactive,,,inactive,inactive,inactive,inactive,,,inactive,inactive,,,
COc1cc(C(=O)NCc2ccc(OCCN(C)C)cc2)cc(OC)c1OC,inactive,inactive,inactive,inactive,inactive,inactive,,inactive,inactive,inactive,inactive,inactive,,inactive,inactive,inactive,,inactive,inactive,
CCOC(=O)N1CCC(=C2c3ccc(Cl)cc3CCc3cccnc32)CC1,68.6 µM (active) and 26.6 µM (active),inactive,inactive,inactive,inactive,,,inactive,,,,,inactive,54.5 µM (active),,inactive,,inactive,,

SMILES,Potency [1],Potency [2],Potency [3],Potency [4],Potency [5],Potency [6],Potency [7],Potency [8],Potency [9],Potency [10],Potency [11],Potency [12],Potency [13],Potency [14],Potency [15],Potency [16],Potency [17],Potency [18],Potency [19],"activity change, negative = inhibition [13]"
CC(C(=O)O)c1cccc(C(=O)c2ccccc2)c1 (stereo not drawn),inactive,inactive,inactive,inactive,inactive,,,,,,,,,inactive,,inactive,inactive,,inactive,
CC1(C)O[C@@H]2C[C@H]3[C@@H]4C[C@H](F)C5=CC(=O)C=C[C@]5(C)[C@@]4(F)[C@@H](O)C[C@]3(C)[C@]2(C(=O)CO)O1,inactive,inactive,inactive,inactive,inactive,inactive,inactive,inactive,,,,,,,inactive,inactive,inactive,,,
COc1cc2c(Nc3ccc(Br)cc3F)ncnc2cc1OCC1CCN(C)CC1,inactive,inactive,inactive,inactive,inactive,,inactive,inactive,inactive,inactive,inactive,inactive,inactive,inactive,,inactive,inactive,inactive,inactive,
CC(=O)OCC(=O)[C@@]1(O)CC[C@H]2[C@@H]3CCC4=CC(=O)C=C[C@]4(C)[C@H]3[C@@H](O)C[C@@]21C,inactive,inactive,inactive,inactive,inactive,,,inactive,inactive,,,,inactive,inactive,inactive,inactive,inactive,inactive,,
CN1Cc2c(N)cccc2C(c2ccccc2)C1 (stereo not drawn),inactive,inactive,inactive,inactive,inactive,,inactive,inactive,14.9 µM (active),inactive,inactive,inactive,inactive,inactive,inactive,inactive,inactive,inactive,,
CC(c1cc2ccccc2s1)N(O)C(N)=O (stereo not drawn),inactive,inactive,inactive,inactive,inactive,,inactive,inactive,,,,,inactive,inactive,inactive,inactive,,inactive,,
CC1(C)[C@H](C(=O)OCc2cccc(Oc3ccccc3)c2)[C@@H]1C=C(Cl)Cl,inactive,inactive,inactive,inactive,inactive,,inactive,inactive,inactive,inactive,inactive,inactive,inactive,inactive,,inactive,inactive,,inactive,
CN=C(NC#N)NCCSCc1nc[nH]c1C,inactive,inactive,inactive,inactive,inactive,inactive,inactive,,,,,,inactive,inactive,inactive,,inactive,inactive,,
CN(Cc1cnc2nc(N)nc(N)c2n1)c1ccc(C(=O)N[C@@H](CCC(=O)O)C(=O)O)cc1,inactive,inactive,inactive,inactive,inactive,inactive,inactive,,,,,,inactive,,inactive,,inactive,inactive,,
CC1COc2ccccc2N1C(=O)C(Cl)Cl (stereo not drawn),inactive,21.6 µM (active),inactive,inactive,inactive,inactive,inactive,,inactive,inactive,,inactive,,inactive,inactive,inactive,inactive,,,
O=C(NCC1CCCCN1)c1cc(OCC(F)(F)F)ccc1OCC(F)(F)F (stereo not drawn),inactive,inactive,inactive,inactive,inactive,,,inactive,inactive,inactive,inactive,inactive,inactive,inactive,,inactive,inactive,inactive,inactive,
CCCCOCCOCCOC(=O)CCCCC(=O)OCCOCCOCCCC,inactive,inactive,inactive,inactive,inactive,inactive,inactive,,inactive,inactive,inactive,,inactive,inactive,,inactive,inactive,inactive,,
NCCNCCNCCNCCN,inactive,inactive,inactive,inactive,inactive,inactive,,inactive,inactive,inactive,inactive,inactive,,inactive,,inactive,inactive,inactive,,-9.22% [at 8.39 µM] (inactive)
CC(C)CC(C)O (stereo not drawn),inactive,inactive,inactive,inactive,inactive,inactive,inactive,,inactive,inactive,inactive,inactive,inactive,,inactive,inactive,inactive,inactive,,
O=C1CC2(CCCC2)CC(=O)N1CCCCN1CCN(c2ncccn2)CC1,inactive,inactive,inactive,inactive,inactive,,,inactive,,,,,inactive,inactive,inactive,inactive,,inactive,,
